Results published in PubChem BioAssay.

Assay: probe aXIP binding to arrayed compounds – biochemical, NeuroSMM set, 635/667 nm fluorescence, primary screen (AID 1119);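 also: probe is the protein aXip251-270 applied at 1 µg/mL to compound-printed slides; binding of probe to printed compounds measured as 667 nm fluorescence plus signal to noise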
Conditions: small-molecule microarray, higher = more signal, called active from +8 up or from −8 down

Composite Z-score, inactive:
CC(C)(C)OC(=O)CC[C@]1(C(=O)NCCN2CCOCC2)COC(c2ccc(OCCCO)cc2)=N1 0.347, CN1C(=O)C2C=CC(C(O)c3ccccc3)N(N3CCCCC3)C2C1=O (stereo not given) -0.123, CC[C@@H]1C=C(C(=O)O)[C@H](c2cccc3ccccc23)N1S(=O)(=O)c1ccc(C)cc1 -0.122, C=CCNC(=O)[C@H]1[C@@H]2C(=O)O[C@@H](c3ccccc3)[C@@H](c3ccccc3)N2[C@@H](c2ccc(OCCO)cc2)[C@]12C(=O)Nc1ccc(C#CCC(C(=O)OC)C(=O)OC)cc12 0.612, C=CCN1Cc2ccccc2[C@@H]2OC(c3ccc(OCCCO)cc3)=N[C@]2(CCS(=O)(=O)c2ccccc2)C1=O 0.187, C[N+](C)(C)CCCC[C@@H]1NC(=O)[C@H]2C[C@@H](C(=O)NCCCCCCNC(=O)CS)[C@@H](c3ccc(O)cc3)N2C1=O -0.921, CC(=O)Nc1cc(Br)ccc1C(=O)NCc1ccccc1 -0.34, O=C1C2C=CC(C(O)c3ccc4c(c3)OCO4)N(Nc3ccc([N+](=O)[O-])cc3)C2C(=O)N1c1ccccc1 (stereo not given) -0.0054, COc1ccc(C(O)C2C=CC3C(=O)N(C)C(=O)C3N2N(c2ccccc2)c2ccccc2)c2ccccc12 (stereo not given) 1.39, COc1cc2c(cc1O)C=[N+](Cc1cc3c(cc1Br)OCO3)CC2 -0.402
